This passage reports Potency and outcome results from PubChem BioAssay (NCATS).

Unmarked numbers belong to inactive results. Results filed as inconclusive are left out. Activity calls are given as the source filed them. Calls follow the shape of the dose curve; as a rule, active = well fitted curve in the direction sought with a large enough effect; inconclusive = small, poorly fitted or top-dose-only effect, or another doubt; inactive = no such curve, though single readings can be large; an effect the other way counts as inactive or inconclusive.

Assay [1] can be described thus: qHTS to identify inhibitors of the type 1 interferon - major histocompatibility complex class I in skeletal muscle: primary screen against the NCATS Mechanism Interrogation Plate v5.0 (MIPE) Libary (AID 1347411). Also: nearly all actives have a fitted effect of over 65% in size. Also: potency is read from the fitted curve at half-maximal effect. An outline of the steps:
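HLA-B HiBit myoblasts, dexamethasone-free medium + 4 ng/ml IFN-b, 24 h compound, 11-pt 1:3 from 46 uM final. Readout: Nano-Glo HiBiT lytic luminescence after 10 min lysis, RT.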
In general terms: Quantitative high-throughput screening tests each substance at several concentrations.

Assay [2] concerns the target Protein phosphatase 1D (Homo sapiens) (UniProt O15297). Nature of the assay: RapidFire Mass Spectrometry qHTS Assay for Modulators of WT P53-Induced Phosphatase 1 (WIP1) (AID 1347424). Also: series mostly up to about 63 µM. The procedure, abridged: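 RapidFire MS readout of dephosphorylated VEPPL-S-QETFS product, with 1 uM isotope-labelled peptide standard. Reaction: 10 nM WIP1, 2 uM phosphopeptide substrate, 5 min, room temperature, after 1 h compound preincubation; stopped with 0.5% formic acid.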

Assay [3] is described as follows: Primary qHTS for inhibitors of La Crosse Virus (LACV) - induced cell death in SH-SY5Y cells (AID 1508616).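 Also: top concentration of the series differs between compounds; higher means more rescue of cells from virus-induced death.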 An outline of the steps: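 Cytopathicity rescue screen: compounds pinned onto SH-SY5Y cells, which are then infected with LACV (MOI 0.01) and held 6 days at 37C. Percent activity is scaled between infected DMSO control and uninfected DMSO control.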
The target in assay [4] is Calcium and integrin-binding protein 1 (Homo sapiens) (UniProt Q99828). Nature of the assay: Primary qHTS for Identification of Calcium Integrin Binding Protein 1 (CIB1) Competitor (AID 1508620). Also: potency is read from the fitted curve at half-maximal effect. The procedure, abridged:
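Fluorescence polarization competition: GST-tagged CIB1 (1 uM final) preincubated with compound 15 min at room temperature, then FITC-labelled alphaIIb peptide (100 nM final) added. After 15 min at room temperature, polarization read at Ex 480/Em 540.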

The target in assay [5] is Protein phosphatase 1D (Homo sapiens) (UniProt O15297). Nature of the assay: Rhodamine-PBP qHTS Assay for Modulators of WT P53-Induced Phosphatase 1 (WIP1) (AID 1347425). An outline of the steps:
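Read-out: Rhodamine-PBP fluorescence (ex 525/em 598 nm) for released Pi, read each minute for 11 min after adding 10 uM VEPPL-pS-QETFS; signal taken as f1 minus pre-substrate f0. Enzyme 5 nM WIP1 with 1 hr room-temperature compound preincubation.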

The nature of assay [6]: qHTS for inhibitors of adenylyl cyclases using a fission yeast platform: a pilot screen against the NCATS LOPAC library (AID 1347410). An outline of the steps:
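Read-out: fbp1-GFP fluorescence by laser scanning cytometry (488 nm laser), a gain of signal when AC/cAMP-PKA signalling is inhibited. Strain CHP2027 expressing AC9, GNAS and PDE4D2; compounds at up to 57 µM; 18 h, 30C.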

In assay [7] the target is Single-stranded DNA cytosine deaminase (Homo sapiens) (UniProt Q9GZX7). Nature of the assay: Validation qHTS assay for inhibitors of Activation Induced Cytidine Deaminase (AID): AID signal (AID 1347429). The procedure, abridged:
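AID+UDG coupled FRET deamination; cpds up to 114 uM final; DJC20/DJC23 substrate, 4 hr RT; NaOH stop, 30 min RT; read Ex 540/Em 590.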

For assay [8], the target named is Calcium and integrin-binding protein 1 (Homo sapiens) (UniProt Q99828). Briefly: Validation qHTS for Identification of Calcium Integrin Binding protein 1 (CIB1) Competitor (AID 1508618). An outline of the steps: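 CIB1-GST (1 uM final) in 5 mM HEPES pH 7.4, 125 mM NaCl, 5 mM CaCl2, 0.01% Tween20 was preincubated 15 min at room temperature with compound (up to 114 uM), then FITC-alphaIIb peptide (100 nM) added for 15 min; fluorescence polarization read.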
Calcium and integrin-binding protein 1 (Homo sapiens), sequence (Q99828 whole entry, looked up): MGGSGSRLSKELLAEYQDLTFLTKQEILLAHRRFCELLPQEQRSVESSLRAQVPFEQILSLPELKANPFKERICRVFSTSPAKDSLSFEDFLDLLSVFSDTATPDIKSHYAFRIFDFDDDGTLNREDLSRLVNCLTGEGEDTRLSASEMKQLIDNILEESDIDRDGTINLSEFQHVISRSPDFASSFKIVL

Protein phosphatase 1D (Homo sapiens), sequence (O15297 whole entry, looked up): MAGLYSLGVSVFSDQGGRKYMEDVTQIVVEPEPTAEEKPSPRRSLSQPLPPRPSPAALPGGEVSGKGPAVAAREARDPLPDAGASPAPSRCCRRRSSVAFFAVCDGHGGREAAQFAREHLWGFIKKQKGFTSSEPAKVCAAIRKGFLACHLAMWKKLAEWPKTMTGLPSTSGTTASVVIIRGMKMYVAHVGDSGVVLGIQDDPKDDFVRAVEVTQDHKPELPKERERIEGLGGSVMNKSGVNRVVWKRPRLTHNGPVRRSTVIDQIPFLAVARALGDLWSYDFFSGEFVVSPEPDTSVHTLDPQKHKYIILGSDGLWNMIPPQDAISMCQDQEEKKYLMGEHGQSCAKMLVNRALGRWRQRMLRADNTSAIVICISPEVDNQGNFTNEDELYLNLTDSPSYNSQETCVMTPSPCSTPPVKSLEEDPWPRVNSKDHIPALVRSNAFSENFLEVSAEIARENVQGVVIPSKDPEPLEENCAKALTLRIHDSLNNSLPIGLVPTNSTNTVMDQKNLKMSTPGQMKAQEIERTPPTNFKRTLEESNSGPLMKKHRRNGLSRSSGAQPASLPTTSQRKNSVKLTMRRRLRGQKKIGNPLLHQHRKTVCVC
Single-stranded DNA cytosine deaminase (Homo sapiens), sequence (Q9GZX7 whole entry, looked up): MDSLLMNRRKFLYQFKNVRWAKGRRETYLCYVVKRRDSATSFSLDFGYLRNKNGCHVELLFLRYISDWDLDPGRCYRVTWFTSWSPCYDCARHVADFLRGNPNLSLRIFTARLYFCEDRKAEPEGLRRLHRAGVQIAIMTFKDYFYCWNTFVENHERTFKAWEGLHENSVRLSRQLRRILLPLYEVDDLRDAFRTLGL

For the compound `CCCCCCOC(=O)NC(=N)c1ccc(NCc2nc3cc(C(=O)N(CCC(=O)OCC)c4ccccn4)ccc3n2C)cc1`, the Potency entry in assay [1], in assay [2] and in assay [4] was “inactive” in each case. Besides, the result in assay [3] was inactive.
On to `O=C(c1cc(O)c(O)c(O)c1)c1ccc(O)c(O)c1O`, for which the Potency result in assay [2] is “inactive”. Further, the compound was called inactive in assay [5] and in assay [3].
For `O=C(O)[C@H](O)[C@@H](O)[C@H](O[C@@H]1O[C@H](CO)[C@H](O)[C@H](O)[C@H]1O)[C@H](O)CO`, the Potency result in assay [1], in assay [2] and in assay [4] was “inactive” in each case. For the same compound, the compound was called inactive in assay [5] and in assay [3].
With `COC(=O)C1=CO[C@@H](O)[C@@H]2C(CO)=CC[C@H]12`, the compound was classed as inactive in assay [6], in assay [7], in assay [3] and in assay [8]. Besides, in assay [4], the Potency result was “inactive”.
Regarding `Brc1ccc([C@H]2CN3CCSC3=N2)cc1`, the compound was classed as inactive in assay [6], in assay [7], in assay [3] and in assay [8]. In addition, in assay [4], the Potency entry was “inactive”.
`CO/N=C(/C(=O)N[C@@H]1C(=O)N2C(C(=O)[O-])=C(C[n+]3ccn4ncccc43)CS[C@H]12)c1nsc(N)n1`: the Potency result in assay [2] is “inactive”. Besides, the outcome in assay [5] was inactive.
As for `O=[N+]([O-])c1cncn1CCN1CCOCC1`, the Potency entry in assay [1], in assay [2] and in assay [4] was “inactive” throughout. The compound was classed as inactive in assay [5] and in assay [3].
Regarding `OCCCc1ccccc1`, the Potency result in assay [2] is “inactive”. Besides, the outcome in assay [5] and in assay [3] was inactive.
`CCN(CC)CCNC(=O)c1ccc(NS(C)(=O)=O)cc1`: the result in assay [6], in assay [7], in assay [3] and in assay [8] was inactive.
Take `CC1c2ccccc2CN1NC(=O)c1ccc(Cl)c(S(N)(=O)=O)c1` (stereo unspecified): the Potency entry in assay [1], in assay [2] and in assay [4] was “inactive” in each case. Further, the call in assay [5] and in assay [3] was inactive.
On to `CC(C)N(CCC(=O)c1ccc2ccccc2c1)Cc1ccccc1`, for which the compound was called inactive in assay [6], in assay [7] and in assay [8]. For the same compound, the Potency was 5.87 µM (active) in assay [1] and 28.2 µM (active) in assay [4].
As to `CN1CC(=O)N2[C@H](c3ccc4c(c3)OCO4)c3[nH]c4ccccc4c3C[C@@H]2C1=O`, the Potency result in assay [1], in assay [2] and in assay [4] was “inactive” throughout. The compound was called inactive in assay [5] and in assay [3].
Turning to `CCC1=C[C@@H]2CN(C1)Cc1c([nH]c3ccccc13)[C@@](C(=O)OC)(c1cc3c(cc1OC)N(C)[C@H]1[C@@](O)(C(=O)OC)[C@H](OC(C)=O)[C@]4(CC)C=CCN5CC[C@]31[C@@H]54)C2`, the Potency entry in assay [1], in assay [2] and in assay [4] was “inactive” in each case. Moreover, the outcome in assay [5] and in assay [3] was inactive.
Consider `O=[N+]([O-])c1ccc(-c2nc(-c3ccc(F)cc3)c(-c3ccncc3)[nH]2)cc1`, for which the compound was classed as inactive in assay [6], in assay [7], in assay [3] and in assay [8]. The Potency result in assay [4] is “inactive”.
As for `O=C1NC(=O)/C(=C/c2ccc3c(c2)OC(F)(F)O3)S1`, the outcome in assay [6], in assay [7] and in assay [3] was inactive. For the same compound, the Potency entry in assay [1] and in assay [4] was “inactive” in each case.
On to `Cc1nn(-c2ccccc2)c(C)c1/C=N/N1CCN(Cc2ccccc2)CC1`, for which the call in assay [6], in assay [7], in assay [3] and in assay [8] was inactive. The Potency entry in assay [4] is “inactive”.
